Screening results from PubChem.
This is a sample that favours compounds with a hit; in the whole collection about 13% have one here.
USP30 block – inhibitors of human USP30 deubiquitinase. Ubiquitin carboxyl-terminal hydrolase 30 (Homo sapiens), Q70CQ3. purified USP30, Ub-rhodamine cleavage fluorescence. inhibition, % at 25 µM. 5.3% of 47,000 active. AID 1645860, 2021
Target sequence (Q70CQ3 whole entry, looked up): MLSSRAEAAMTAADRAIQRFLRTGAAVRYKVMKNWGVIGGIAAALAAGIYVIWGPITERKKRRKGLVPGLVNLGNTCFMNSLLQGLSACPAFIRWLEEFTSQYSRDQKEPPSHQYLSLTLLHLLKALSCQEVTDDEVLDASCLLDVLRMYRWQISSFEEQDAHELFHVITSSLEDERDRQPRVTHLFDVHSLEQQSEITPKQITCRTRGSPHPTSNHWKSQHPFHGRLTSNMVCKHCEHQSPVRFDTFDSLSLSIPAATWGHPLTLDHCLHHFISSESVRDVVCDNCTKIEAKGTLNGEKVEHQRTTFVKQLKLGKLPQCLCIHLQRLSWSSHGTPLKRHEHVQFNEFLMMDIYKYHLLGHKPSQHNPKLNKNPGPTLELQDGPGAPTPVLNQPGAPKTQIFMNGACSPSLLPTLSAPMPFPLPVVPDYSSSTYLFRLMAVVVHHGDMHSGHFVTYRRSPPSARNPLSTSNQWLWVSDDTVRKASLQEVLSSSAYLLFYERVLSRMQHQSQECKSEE
USP8 inh – inhibitors of human USP8 deubiquitinase | 4.2% of 47,000 active | inhibition, % at 20 µM | purified USP8, Ub-rhodamine cleavage fluorescence, 30 min | AID 1645853, 2021
USP10 inh – inhibitors of human USP10 deubiquitinase; Ubiquitin carboxyl-terminal hydrolase 10 (Homo sapiens), Q14694; purified USP10, Ub-rhodamine fluorescence, 60 min; inhibition, % at 20 µM; 1.1% of 47,000 active; AID 1645856, 2021
USP17 block – inhibitors of human USP17 deubiquitinase; purified USP17, Ub-rhodamine cleavage fluorescence, 3 h; Ubiquitin carboxyl-terminal hydrolase 17-like protein 5 (Homo sapiens), A8MUK1; 6.5% of 47,000 active; inhibition, % at 50 µM
USP28 inh – inhibitors of human USP28 deubiquitinase | Ubiquitin carboxyl-terminal hydrolase 28 (Homo sapiens), Q96RU2 | purified USP28, Ub-rhodamine cleavage fluorescence, 30 min | 3% of 47,000 active | inhibition, % at 25 µM | AID 1645857, 2021
Each line names hits and unclear results; the compound was inactive in the other large screens. No stated cut-off is given here; in the data, active means inhibition above about 30%; inactive means the rest.

CCOc1ccc(C(CC(=O)Nc2cc(C)ccn2)N2Cc3ccccc3C2=O)cc1OC (stereo unspecified)	USP30 block 34.0, USP17 block 44.1
O=C(Cc1cccs1)Nc1cc(F)c2nc(N3CCOCC3)ccc2c1	USP17 block 61.8
O=C(CC1CCN(C(=O)Nc2ccccc2)CC1)N1CCOCC1	none
COc1ccc(NC(=O)CCc2c(C)c3c(C)nn(-c4ccccc4)c3n(C)c2=O)c(OC)c1	USP30 block 30.2
Cc1ccc(CC(=O)NCC(=O)Nc2nc3ccccc3[nH]2)cc1	USP17 block 45
COc1ccccc1CNC(=O)CCC(=O)Nc1ccc2nc(N3CCN(C)CC3)cc(C)c2c1	none
Cc1cccc(CNS(=O)(=O)c2ccc3c(c2)NC(=O)CCS3)c1	none
Cc1cc(N2CCN(c3ncccn3)CC2)nc2ccc(NC(=O)C3CC3)cc12	none
CC(CNC(=O)c1ccccc1)NC(=O)c1ccccc1 (stereo unspecified)	none
Cc1nn(C)c(C)c1S(=O)(=O)N1CCN(C(=O)c2ccc(F)cc2)CC1	none
COc1ccc(CN2CCC3(CC2)OCCc2cnc(C)nc23)c(OC)c1	USP30 block 32
O=C(Nc1ccc(F)cc1F)c1csc(-c2ccccc2)n1	USP17 block 82.6
CC(=O)N1Cc2cc(C)ccc2OC2(CCN(CC(=O)N3CCCCC3C)CC2)C1 (stereo unspecified)	none
Cc1ccccc1Nc1c(-c2ccccc2O)nc2c(C)cccn12	none
O=C(COC(=O)c1cc2ccccc2cc1O)Nc1ccc(Cl)cn1	USP8 inh 36.8
Cc1c(C(=O)NCCCN2CCOCC2)oc2ccc3c(c12)C(=O)CC(C)(c1ccc(Cl)cc1)O3 (stereo unspecified)	USP28 inh 42
O=C(NCC1COc2ccccc2O1)c1ccccc1[N+](=O)[O-] (stereo unspecified)	none
O=C(Cn1cc(S(=O)(=O)N2CCCCCC2)ccc1=O)Nc1ccccc1	USP17 block 36.2
Cc1ccnc(NC(=O)c2ccn(COc3ccc(F)cc3)n2)c1	USP30 block 40
COc1ccccc1CNc1nnc(-c2nc(C3CC3)no2)c2ccccc12	USP30 block 34.4
O=C1CC(c2ccccc2)S(=O)(=O)c2ccccc2N1Cc1ccccc1F (stereo unspecified)	USP17 block 39
O=C(CCCn1c(=O)[nH]c2ccccc2c1=O)N1CCN(c2ccc(Cl)cc2)CC1	USP30 block 41
O=C(Cn1cc(C(=O)c2ccccc2)c(=O)c2cc(F)ccc21)Nc1ccc2c(c1)OCCO2	none
Cc1sc2nc(C3CC3)n(C3CCN(C(=O)CC(C)C)CC3)c(=O)c2c1C	USP30 block 40.1
CC(=O)Nc1c(-c2ccc(C)cc2)c(C)nn1-c1ccc(C(=O)Nc2cccc(C#N)c2)cc1	USP17 block 49
Cc1cccc(NC(=O)COc2cccc3ccc(N4CCC(C(N)=O)CC4)nc23)c1	USP8 inh 60.6, USP17 block 33.0
Cc1ccc(S(=O)(=O)N[C@H](C(=O)N2CCC(C(=O)N[C@@H](Cc3ccccc3)C(=O)O)CC2)C(C)C)cc1	USP30 block 31.9
O=C(Nc1nc2ccc(F)cc2s1)c1cccc2c(Br)cccc12	USP17 block 33
COc1ccc(OCC(=O)NCc2csc(-c3ccccc3)n2)cc1	none
COc1ccc(-n2c(C)cc(C(=O)CSc3nncn3-c3ccccc3OC)c2C)cc1	USP17 block 33.6, USP28 inh 30.5
COc1ccccc1NS(=O)(=O)c1cccc(NC(=O)CCc2nc3ccccc3s2)c1	USP17 block 61
O=C(NCc1ccccc1)C1CCN(c2cnc(N3CCCCCC3)nc2)CC1	none
COc1ccc(C(=O)Nc2cc3c4c(c2)C(C)C(=O)N4CCC3)cc1 (stereo unspecified)	USP28 inh 51.7
COc1ccc(-c2nc(-c3nnn(Cc4ccc(F)cc4)c3C)no2)c(OC)c1	USP30 block 66.1, USP8 inh 59.6, USP17 block 33.8, USP28 inh 39.8
O=C(/C=C/C=C/C=C/C1CCCCC1)NC1=C[C@@](O)(/C=C/C=C/C=C/C(=O)NC2=C(O)CCC2=O)[C@@H]2O[C@@H]2C1=O	USP17 block 67.6, USP28 inh 75.1
COc1ccc(NC(=O)CCC(=O)N(c2ccccc2)c2ccccc2)c(OC)c1	none
COCCN(C)c1nc(C2CCN(c3ncccn3)CC2)cc2c1ncn2C	none
COc1ccc(NC(=O)c2cnc(N3CCOCC3)nc2C)cc1	none
O=C(NCc1nc(-c2ccc3c(c2)ncn3C2CCCC2)no1)c1cccs1	none
Cc1cc(C)n(CC(=O)N2N=CCC2(O)C(F)(F)F)n1 (stereo unspecified)	USP8 inh 37
O=C1CN(Cc2cccc(F)c2)S(=O)(=O)c2ccccc2N1Cc1ccccc1F	USP30 block 31
Cc1ccc(CNC(=O)[C@@H](NC(=O)C2CCN(C(=O)[C@@H](N)Cc3ccccc3)CC2)C(C)C)cc1	USP30 block 30.5
Cc1cc(NC(=O)CSc2nc3c(cnn3-c3ccc(F)cc3)c(=O)[nH]2)no1	none
NS(=O)(=O)c1cc(C(=O)OCC(=O)Nc2ccc(N3CCOCC3)cc2)ccc1Cl	USP17 block 33.7
COc1ccccc1C(=O)N1CC(=O)N(Cc2ccc(C)cc2)CC(O)C1 (stereo unspecified)	none
CCOC(=O)c1cnc(Nc2cc(C(F)(F)F)cc(C(F)(F)F)c2)nc1C(F)(F)F	none
Cn1c(=O)n(CC(=O)OCc2ccccc2)c(=O)c2c1nc1oc(C(C)(C)C)cn12	none
CC1CCN(C(=O)Cn2cc(SCC(=O)Nc3ccc4c(c3)OCCO4)c3ccccc32)CC1	USP28 inh 37.6
CCOC(=O)c1cc(S(=O)(=O)N(C)Cc2ccco2)cn1C	none (no result: USP30 block, USP28 inh)
Cc1c(C(=O)Nc2cccc(Cl)c2)nnn1-c1cccc(F)c1	none
O=C(NCc1ccc(F)cc1)c1cccc(Nc2nc3ccccc3n3cnnc23)c1	USP30 block 80, USP10 inh 38, USP17 block 72, USP28 inh 75
CC(C)(C)OC(=O)N1CCCC2(CNc3ccccc3C2)C1 (stereo unspecified)	none
Cc1ccc2c(c1)CCCN2C(=O)c1c(C)nn(-c2ccc(F)cc2)c1C	none
O=C1COc2ccc(C(=O)COC(=O)CCc3nc4ccccc4s3)cc2N1	USP30 block 30, USP17 block 48, USP28 inh 32
COc1ccc2cc1Oc1cc(ccc1OC)C(O)C13SSC4(C(=O)N1C)C(O)C1=COC=CC(OC2=O)C1N4C3=O (stereo unspecified)	USP30 block 73.1
O=C1COc2ccccc2C/C=C/CC2(CCN(Cc3ccncc3)CC2)C(=O)NCCN1	none
CC(C)CN1C[C@@]23CN(C(=O)c4ccncc4)C[C@@H](C[C@@H]2S1(=O)=O)O3	none
NC(=O)C1(N2CCCCC2)CCN(c2ncc3c(=O)n(-c4ccccc4)c(=O)[nH]c3n2)CC1	none
Cc1ccc2c(=O)c(C(=O)N3CCCC3)cn(CC(=O)NC3CCCC3)c2n1	none (no result: USP17 block)
Cc1ccc(S(=O)(=O)N2CCOCC2)cc1C(=O)NCCc1ccc(S(N)(=O)=O)cc1	none
